High-throughput results deposited in PubChem by National Center for Advancing Translational Sciences (NCATS).
SW480 rereplic – induces DNA re-replication in SW480 colon adenocarcinoma cells; SW480 DNA re-replication, Hoechst DNA content imaging, 48 h; Potency, µM (highest dose often 46.1 µM), for the others: at the top dose re-replication activation, most hits filed as activators; 1.8% of 340,000 active; AID 624297; note: % of control where 0% means no effect; nearly all actives have a fitted effect of over 55% in size
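Quantitative HTS format with DMSO vehicle controls; 48 hr drug incubation at 37 C, then 40 min Hoechst staining and scanning imager measurement at 405 nm excitation.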
KB-3-1 tox – KB-3-1 parental cell cytotoxicity | KB-3-1 viability, CellTiter-Glo ATP luminescence, 72 h | Potency, µM (doses to about 46.1 µM), usual class: cytotoxic | 1.4% of 400,000 active | AID 1347075; note: % is set by controls: 0 for no effect and ±100 for the full control effect; nearly all actives have a fitted effect of over 60% in size
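72 h, 37 °C compound treatment of KB-3-1 parental cells; CellTiter-Glo added, 10 min, luminescence read. Data corrected against DMSO-only plates and normalized before curve fitting.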
HT1080 IDH1KD tx – toxicity to HT-1080 IDH1 knockdown cells (counter line); HT-1080 IDH1 knockdown viability, ATP luminescence, 48 h; Potency, µM (series often up to 46.1 µM), for inactives: at the highest dose activity, negative = toxicity, most hits filed as cytotoxic; 2% of 360,000 active; AID 686971;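 note: 0% = DMSO wells and -100% = cell-free medium wells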
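Viability of IDH1-knockdown HT-1080 fibrosarcoma cells was assessed by CellTiter-Glo after 48 h at 37 °C with titrated compound; concentration-effect curves were classified by fit quality and response size.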
KB-V1 cytotox – KB-V1 MDR subline cytotoxicity | 3.4% of 400,000 active | KB-V1 MDR cells viability, CellTiter-Glo, 72 h | Potency, µM (doses to about 46.1 µM), actives largely listed as cytotoxic; note: % is set by controls: 0 for no effect and ±100 for the full control effect; nearly all actives have a fitted effect of over 60% in size
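Cells of the MDR subline KB-V1 are plated, dosed with compound at multiple concentrations, and incubated 72 h at 37 degrees C; CellTiter-Glo is then added and luminescence read after 10 min.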
HT1080NT lethal – kills 2HG-producing HT-1080-NT fibrosarcoma cells | 1.6% of 360,000 active | Potency, µM (titrated, usually from 46.1 µM), without a hit: at the highest dose activity, negative = less viability, hits mostly cytotoxic | AID 686970 | HT-1080-NT fibrosarcoma viability, CellTiter-Glo ATP luminescence, 48 h;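 note: NT is the 2HG producing partner of a matched IDH1 knockdown line; 0% = DMSO-treated cells and -100% = media-only wells without cells; nearly all actives have a fitted effect of over 55% in size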
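Read-out is CellTiter-Glo luminescence after 10 minutes at room temperature, following 48 hours' compound treatment of HT-1080-NT cells (750 cells/well, RPMI, 5% FBS, 37 degrees C).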
MCF10A rerep – inducers of DNA re-replication in MCF 10A breast cells. MCF 10A DNA re-replication, Hoechst nuclear intensity, 48 h. 2.9% of 350,000 active. Potency, µM (doses to about 46.1 µM), for inactives: at the top dose activity, positive = re-replication, actives largely listed as activators; note: % of control where 0% means no effect; nearly all actives have a fitted effect of over 50% in size
* marks the source's active call; other numbers are inactive results; i = inactive; ? = inconclusive; / = no result given. Most compounds without a hit are left out; they make up all but 7.9% or so of the library. Calls come from the whole dose curve; as a rule, active = well fitted curve in the direction sought with a large enough effect; inconclusive = small, poorly fitted or top-dose-only effect, or another doubt; inactive = no such curve, though single readings can be large; an effect the other way counts as inactive or inconclusive. Potency is the fitted concentration of half-maximal effect.

SMILES | SW480 rereplic | KB-3-1 tox | HT1080 IDH1KD tx | KB-V1 cytotox | HT1080NT lethal | MCF10A rerep
O=[N+]([O-])c1ccccc1S(=O)c1ccccc1[N+](=O)[O-] | / | ? | ? | ? | 21µM* | /
N#Cc1c(NC(=O)c2cc(C3CC3)on2)sc2c1CCC2 | 21µM* | 13µM* | ? | i | ? | 3.3µM*
COc1cccc(OCCn2cc(C=O)c3ccccc32)c1 | 3% | i | -16% | i | -5% | 7%
O=C(O)c1ccc2c(c1)ncn2C1CCCC1 | -11% | i | 1% | i | -8% | 5%
O=C(Nc1cccc(-c2cccc(Cl)c2)c1)C1CCN(Cc2ccc(CO)o2)CC1 | ? | ? | 16µM* | i | 16µM* | 17%
CC[n+]1c(/C=C2\C=C(C)CC(C)C2)sc2ccccc21 (configuration not stated) | 2% | i | ? | i | ? | 23µM*
O=C(CNC(=O)C(c1ccccc1)c1ccccc1)N/N=C\c1cccc(O)c1 | -3% | i | -2% | i | -6% | -1%
Cc1cccc(-c2nc(CN3CCCC(C(=O)N4CCN(c5cc(Cl)ccc5C)CC4)C3)c(C)o2)c1 (configuration not stated) | / | i | / | i | / | /
Nc1c(Cl)ncnc1N/N=C/c1ccccn1 | ? | 8.2µM* | ? | i | ? | ?
Cc1ccc(NC(=O)Cn2nc(N3CCN(c4ccccc4)CC3)ccc2=O)cc1F | / | ? | / | i | / | /
Cc1ccc(Cl)cc1NC(=O)C1CCCN(S(=O)(=O)c2c(C)noc2/C=C/N(C)C)C1 (configuration not stated) | / | i | / | i | / | /
COc1ccc(CNC(=O)c2c(N)n(CCCN3CCOCC3)c3nc4ccccc4nc23)cc1 | 2.6µM* | i | ? | ? | ? | ?
Cc1cc(C(F)F)n2nc(C(=O)Nc3sc4c(c3C#N)CCC4)nc2n1 | 15% | i | 3% | 21µM* | 7% | -34%
COc1ccc2cc(C(=O)NCc3ccco3)c(=O)oc2c1 | -5% | i | -11% | i | -11% | 11%
COc1cccc(CNc2nc3cc(-c4cccc(Cl)c4)sc3c(=O)n2C)c1 | / | i | 5% | i | -3% | /
CCOc1ccc(NC(=O)N2CCC(N3CCCCC3)CC2)cc1 | / | i | / | i | / | /
CCCCCCSc1cc(-c2nc3cc(C)ccn3c2NC2CCCCC2)ccc1OC | -2% | ? | 6% | i | 1% | ?
Cc1ccc2c(c1)C(=O)C(=O)N2CC1COc2ccccc2O1 (configuration not stated) | 23µM* | ? | ? | 21µM* | -2% | ?
Cc1ccc2cc3c(NC(=O)c4ccco4)nn(C)c3nc2c1 | ? | ? | -14% | ? | -11% | 18µM*
COc1ccc(COC(=O)c2sc3nc4n(c(=O)c3c2C)CCC4)cc1 | -1% | i | ? | 8.2µM* | 6% | 26%
CC1CCCN(C(=O)c2cccc(S(=O)(=O)Nc3cc(C(F)(F)F)ccc3Cl)c2)C1 (configuration not stated) | -101% | i | 21% | 18µM* | -3% | ?
COc1cc(C(=O)OCC#N)ccc1OCc1c(C)noc1C | 10µM* | ? | 26µM* | ? | ? | 4.1µM*
COc1cccc(NC(=O)Nc2ccccc2SC)c1 | 2% | i | -1% | i | 1% | 6%
C[C@H]1CN([C@@H](C)CO)C(=O)c2cc(NC(=O)Cc3ccccc3)ccc2O[C@H]1CN(C)Cc1ccccc1 | -3% | i | 4% | i | -2% | 9%
O=C(N/N=C\c1c(O)ccc2ccccc12)c1ccc(Cn2cccn2)o1 | ? | 16µM* | ? | ? | ? | 10µM*
SMILES | SW480 rereplic | KB-3-1 tox | HT1080 IDH1KD tx | KB-V1 cytotox | HT1080NT lethal | MCF10A rerep
COc1cccc(C(=O)N2c3cc(C)ccc3C(C)(c3ccccc3)CC2(C)C)c1 (configuration not stated) | / | i | / | ? | / | /
CCOc1ccc(NC(=O)N2CC=C(c3c[nH]c4ccccc34)CC2)cc1 | / | 23µM* | / | ? | / | /
CN(C)CCN(C)Cc1c2ccccc2c(CN(C)CCN(C)C)c2ccccc12 | ? | i | 21µM* | i | ? | ?
COc1cc(OC)cc(-c2sc3ccc(OC)cc3c2-c2ccc(OCCN3CCCCC3)cc2)c1 | ? | i | -29% | i | ? | 18µM*
CC(C)NCC(O)COC1CCC(C(C)(C)C)CC1 (configuration not stated) | ? | 23µM* | ? | ? | -30% | 24%
Cc1ccc(C)c(N2CCN(c3nccn4nc(-c5ccc(Br)cc5)cc34)CC2)c1 | / | ? | / | i | / | /
CCCCCn1c(=O)[nH]c2cc(C(=O)NCc3ccc(C)cc3)ccc2c1=O | / | i | / | i | / | /
CC1(C)Cc2nc3sc4c(=O)[nH]cnc4c3cc2CS1 | -1% | i | 0% | i | -2% | 10%
Cn1c(SCC(=O)NC2CCCCC2)nnc1C(F)(F)F | / | i | 15% | i | 4% | /
O=C1C=C(c2ccc3[nH]ccc3c2)C[C@@H](c2ccc(F)cc2)C1 | 2% | ? | -18% | i | -3% | 21µM*
O=C(NCCCN1CCOCC1)c1ccc(Sc2cccc(Cl)c2)c([N+](=O)[O-])c1 | -9% | ? | -5% | 21µM* | -8% | 20%
CN(C)S(=O)(=O)N(CC(=O)Nc1ccc(C(F)(F)F)cc1)c1ccccc1 | / | i | / | i | / | /
CCOc1ccc(CCNC(=O)C2CCCN(c3nnc(C)c4c(C)n(-c5ccccc5)nc34)C2)cc1 (configuration not stated) | / | i | / | i | / | /
COc1ccc(S(=O)(=O)N2CCCCC2)cc1NC(=O)c1ccc([N+](=O)[O-])o1 | 2.9µM* | 18µM* | -6% | i | 7% | 2.3µM*
CC1(C(=O)NS(=O)(=O)C2CC2)CCN(C(=O)c2ccccc2C(F)(F)F)C1 (configuration not stated) | / | i | 16% | i | 20% | /
COCCCN1C(=O)C(CC(=O)NC2CCCC2)CC(C(=O)N(C(C)C)C(C)C)=C1C (configuration not stated) | / | i | 19% | i | 18% | /
Cc1cccc(C)c1-n1nnnc1C(c1ccnc2ccccc12)N(CCN(C)C)Cc1ccccc1 (configuration not stated) | / | ? | 21µM* | ? | 21µM* | /
CCCOc1cc(C)c(S(=O)(=O)NCCOC)cc1C | 1% | i | -2% | 18µM* | -23% | -2%
Cc1cccc(NS(=O)(=O)c2cc(C(=O)OC(C)C(=O)NCc3ccc4c(c3)OCO4)ccc2C)c1 (configuration not stated) | 15% | i | -15% | 15µM* | -11% | 17%
